SMILES strings stand for the structures. Out of some 320,000 compounds screened, about 1,300 (0.41%) were called active. Inconclusive results (about 3%) are left out. The rule behind the calls is not given here. The list is a sample of the results. Potency and affinity values are given separately.

A short description of the assay: growth inhibition of non-replicating M. tuberculosis (AID 488890).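 Note: plate controls were DMSO cells for no effect and high antibiotic wells for full effect.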 To be noted: Mycobacterium tuberculosis non-replicating, at 25 µM, stronger effect = higher value.
`CC(=O)Oc1ccc(/C=C2/C(=O)N(c3ccccc3)N=C2C)cc1`: the inhibition (usually the relative decrease from the control value, in per cent) was found to be 32.7%.

On to `COc1ccc(/C=C2/C(=O)N(c3ccccc3)N=C2C)cc1`, for which the inhibition is 0.19%.

In the case of `C(=N\N=C\c1ccccc1)/c1ccccc1`, the inhibition came out at 9.87%. For `CCc1nn(CCCC(=O)N2CCC(C)CC2)c(=O)c2cc3occc3n12`, the inhibition is 2.85%. The figure for `COc1ccc(CNC(=O)c2cnccn2)cc1` is 66.2%; for `O=C(NCc1ccncc1)c1cnccn1` it is -7.93%. As for `NS(=O)(=O)c1ccc(CNC(=O)c2cnccn2)cc1`, the inhibition is -8.46%.

For `O=C(NCc1ccc(Cl)cc1)c1cnccn1`, the inhibition stood at 68.3%. Consider `CSc1ccc(NC(=O)NCCCN2CCN(c3ccccc3F)CC2)cc1`, for which the inhibition worked out at 50.5%. For the compound `Cc1cc(C)cc(NC(=O)C2C3C=CC4(O3)C2C(=O)N(CCCN2CCCCC2)C4C(=O)NC2CCCCC2)c1` (configuration not stated), the inhibition is 8.2%.

For `Cc1cc(OC(=O)c2ccc(S(=O)(=O)N3CCCCC3)cc2)c([N+](=O)[O-])c(=O)[nH]1`, the inhibition is -2.75%. The figure for `Cc1cc(C(=O)OCC(=O)Nc2cc(Cl)ccc2C)c(C)o1` is 0.98%; for `O=C(NCc1ccco1)c1ccc(NS(=O)(=O)c2cccc(F)c2)cc1` it is 29.2%; for `CC(C)COc1ccc(C(=O)Nc2ccc(N3CCOCC3)cc2N2CCOCC2)cc1` it is 43%. Take `COc1ccc(-c2cc3cccc(OC)c3oc2=O)cc1`: the inhibition stood at 24.1%. With `O=c1oc2c(O)cccc2cc1-c1nc2ccccc2[nH]1` the figure was 7.2%. Take `COc1cccc2cc(-c3nnc(-c4ccccc4)o3)c(=O)oc12`: the inhibition turned out to be 79.1%.

With `COc1cccc2cc(-c3ccccc3)c(=O)oc12`, the inhibition stood at 54.4%.

`O=C(CNS(=O)(=O)c1ccc(Cl)c(C(F)(F)F)c1)NC1CCCCC1`: the inhibition came out at 20.4%.

Regarding `CC(=O)CSc1nnc(Cc2ccc3c(c2)OCO3)o1`, the inhibition was 73.1%. As to `N#CCSc1nnc(Cc2ccc3c(c2)OCO3)o1`, the inhibition is 73.3%. With `Cn1nc(-c2ccccc2)c(COC(=O)c2cccc(Cl)c2)c1S(=O)(=O)c1ccccc1` the figure was -7.33%. As for `CCCC(=O)Nc1cccc(-c2nc3ccccc3o2)c1`, the inhibition is -1.01%. The figure for `CCCC(=O)Nc1cccc(-c2nc3cc(C)c(C)cc3o2)c1` is -4.03%; for `CC(=O)Nc1ccc(-c2nc3ccccc3c(=O)o2)cc1` it is 68.8%; for `CC(C)C(=O)Nc1cccc(-c2nc3ccccc3o2)c1` it is 9.28%. The figure for `O=C(Nc1cccc(-c2nc3ccccc3c(=O)o2)c1)c1ccccc1` is 60.9%; for `CC(=O)Nc1cccc(-c2nc3ccccc3o2)c1` it is 8.44%; for `CCC(CC)C(=O)Nc1cccc(-c2nc3ccccc3o2)c1` it is -1.13%. `O=C(Nc1ccc2nc(-c3ccccc3)oc2c1)c1ccco1`: the inhibition is -0.45%. As for `O=P(Oc1ccccc1)(Oc1ccccc1)C(O)c1ccc(Cl)cc1` (configuration not stated), the inhibition was -12%. The figure for `COc1cccc(CN2CCNC(=O)C2CC(=O)NC2Cc3ccccc3C2)c1` (configuration not stated) is -15.6%.

The values above are taken from PubChem BioAssay AID488890 (Southern Research Specialized Biocontainment Screening …, 2010).
